Source: PubChem
Rows were chosen to be rich in hits. Some 4% of all compounds tested hit in one or more screens of this group.
GDH-TPI counter: counter-screen for M. tuberculosis FBA inhibitors: GDH-TPI coupled enzymes | hit rate 1.2% among 360,000 | inhibition, % at 4.8 µM | GDH-TPI coupled enzyme counterscreen, NADH absorbance; in the data active = inhibition above about 30%
UGM FP inh: blocks M. tuberculosis UGM enzyme. P9WIQ1. purified UGM, fluorescence polarization probe displacement. inhibition, % at 10 µM. hit rate 0.06% among 320,000; in the data active = inhibition above about 10%, passing the limit was not always enough
Rv3671c inh: Rv3671c (M. tuberculosis) protease inhibition | inhibition, % at 5.96 µM | hit rate 0.048% among 320,000; in the data active = inhibition above about 38%;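 note: extracellular domain of Rv3671c used as enzyme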
Target sequence (P9WHR9 whole entry, looked up, the tested form may be a part): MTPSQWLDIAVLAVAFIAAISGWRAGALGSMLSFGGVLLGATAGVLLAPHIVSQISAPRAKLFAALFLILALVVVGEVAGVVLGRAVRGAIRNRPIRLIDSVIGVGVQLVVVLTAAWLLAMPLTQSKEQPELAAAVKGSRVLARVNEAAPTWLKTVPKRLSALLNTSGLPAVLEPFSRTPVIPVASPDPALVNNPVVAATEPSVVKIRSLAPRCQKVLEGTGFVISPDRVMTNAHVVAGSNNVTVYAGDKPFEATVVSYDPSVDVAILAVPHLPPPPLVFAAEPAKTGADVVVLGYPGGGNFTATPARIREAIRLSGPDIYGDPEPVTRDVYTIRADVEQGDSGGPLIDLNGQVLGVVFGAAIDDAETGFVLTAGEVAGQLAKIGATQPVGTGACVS
Mtb FBA inh: inhibits M. tuberculosis FBA enzyme; P9WQA3; purified M. tuberculosis FBA, fluorescence read-out; inhibition, % at 1 µM; hit rate 2.3% among 360,000; AID 588726; in the data active = inhibition above about 27%
Mtb betalactam: beta-lactam sensitization of Mtb H37Rv; inhibition, % at 25 µM; M. tuberculosis H37Rv growth with meropenem, percent inhibition; hit rate 0.27% among 330,000; AID 434955; call rule not given here;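 note: growth measured after seven days incubation then overnight dye step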
RecA splice inh: blocks M. tuberculosis RecA intein splicing; hit rate 0.75% among 290,000; inhibition, % (no concentration beside the values); AID 2221; cell-free RecA intein splicing, fluorescence; P9WHJ3; in the data active = inhibition above about 30%
Numbers stand for hits; – = inactive; · = no result given; + = active, no number; ! = not active in a repeat.

SMILES	GDH-TPI counter	UGM FP inh	Rv3671c inh	Mtb FBA inh	Mtb betalactam	RecA splice inh
Cc1ccc2c(c1)Oc1ccc(NC(=O)CCl)cc1C(=O)N2	–	–	–	–	–	60
O=[N+]([O-])c1cccc(-c2ccc(/C=N/NC(=S)Nc3cccc(F)c3)o2)c1	–	–	–	–	–	–
CCOCC(=O)Nc1cc(-c2cn3cccnc3n2)ccc1C	–	–	–	+	–	–
CCOC(=O)C[n+]1ccc2c([nH]c3ccccc32)c1C	–	–	–	134.9	–	–
CN1CCc2c(sc3c2C(=O)NC(/C=C/c2ccco2)N3)C1 (centres undefined)	37	–	–	–	–	–
CCN(CC)C(=O)c1ccc(NC(=O)C2=C(C)OCCS2)cc1	–	–	–	–	–	–
CCOC(=O)c1[nH]c2cc3c(cc2c1NC(=O)CN1CCCCC1C)OCO3 (centres undefined)	·	–	–	·	–	–
CCC(C)C(NS(=O)(=O)c1ccc(C)cc1)C(=O)Oc1ccc2c3c(c(=O)oc2c1)CCC3 (centres undefined)	–	–	–	37	–	–
CCOC(=O)Cc1cc(=O)n2[nH]c(-c3ccc(C)cc3)cc2n1	–	–	–	–	–	–
COc1ccc(/C=C/C(=O)NC(=S)Nc2ccc(S(=O)(=O)Nc3ccc(OC)nn3)cc2)cc1	39	–	–	–	–	–
CCS(=O)(=O)c1nc(S(=O)(=O)c2ccc(C)cc2)c(N2CCCC2)s1	34	–	–	–	–	–
COc1ccc(Nc2nc(N)c([N+](=O)[O-])c(N3CCN(C)CC3)n2)cc1	–	–	–	–	–	–
COc1ccc(CN2CCN(c3ccccn3)CC2)c(OC)c1C	–	–	–	+!	–	–
O=C(c1ccco1)N1N=C(c2cccs2)CC1c1cc([N+](=O)[O-])ccc1O (centres undefined)	45	–	–	–	–	–
COc1ccc2c(CC(=O)NC(Cc3ccc(Cl)cc3)C(=O)O)cc(=O)oc2c1C (centres undefined)	–	–	·	121	–	–
CCN(CC)CCCN(Cc1cc2cc(OC)c(OC)cc2[nH]c1=O)C(=O)Nc1ccccc1	–	–	–	–	–	–
CC1CCN(C(=O)CSCC(=O)O)CC1	–	–	–	150	–	–
CCCCN1C[C@H](CSC)[C@@H](CC(=O)NC)C1=O	–	·	·	–	·	·
N#Cc1c(C(F)(F)F)cc(C2CC2)[nH]c1=O	–	–	–	+	–	–
COc1ccc(-c2cc(=O)oc3cc(OCC(=O)N4C[C@H]5C[C@@H](C4)c4cccc(=O)n4C5)ccc23)cc1	–	–	–	–	–	–
Cc1ccc(C2c3c(oc4ccc(Cl)cc4c3=O)C(=O)N2CCCN2CCOCC2)o1 (centres undefined)	·	–	–	·	–	36
COc1ccc(N(C(=O)c2cnccn2)C(C(=O)NC2CCCCC2)c2ccc(Cl)cc2)cc1 (centres undefined)	–	–	–	–	–	–
COc1ccc(/C=C2/N=C(c3cccs3)OC2=O)cc1OC(C)C	–	–	–	–	–	–
CC1(C)CC(N=c2cc(-c3ccccc3)oc3ccc(Cl)cc23)CC(C)(C)N1	–	·	·	–	·	–
CC12CN3CCN(CC(C3)/C1=N\N=C1/C3CN4CCN(C3)CC1(C)C4)C2	–	–	–	113	–	–
SMILES	GDH-TPI counter	UGM FP inh	Rv3671c inh	Mtb FBA inh	Mtb betalactam	RecA splice inh
C[C@H]1CN([C@@H](C)CO)C(=O)CCCn2nncc2CO[C@@H]1CN(C)C(=O)c1ccccc1	–	·	·	–	·	·
C#CCN(C[C@@H]1[C@@H](OC(=O)NCc2ccccc2)[C@@H](OC(=O)NCc2ccccc2)Cn2c(=O)n(CCCCCC)c(=O)n21)S(=O)(=O)c1ccc(C)cc1	–	·	·	–	·	·
O=S(=O)(Nc1nc2ccccc2nc1NCc1ccco1)c1cccs1	32	–	–	–	–	–
Cc1c(C(=O)C(=O)N2CCC3(CC2)OCCO3)c2ccccc2n1C	46	–	–	–	–	–
Nc1[nH]c(=O)[nH]c(=O)c1N=Cc1ccccc1	–	·	·	43.1	·	·
Cc1cc(OCC(=O)NCC2CCC(C(=O)O)CC2)c2c(C)c(Cc3ccccc3)c(=O)oc2c1 (centres undefined)	–	–	–	–	–	–
COc1cc(OC)cc(-c2c(C#Cc3ccsc3)c3cc(Br)ccc3n2C)c1	–	–	–	–	–	·
COc1cc2cnc(C3=CCCCC3)cc2cc1OC	–	–	–	–	–	·
COC(=O)C1=C(C)NC(C)=C(C(=O)OC)C1c1cn(-c2ccccc2)nc1-c1ccco1	34	–	–	–	–	–
COc1cc(NC(=O)COC(=O)CNC(=O)C23CC4CC(CC(C4)C2)C3)cc(OC)c1	–	–	–	–	–	·
O=C(Nc1ccccc1)C1=C[C@@H](c2ccc3c(c2)OCO3)C[C@@H](OCCCCO)O1	–	–	–	–	–	–
C(=C\c1ccccc1)/C=N/Nc1nc(N2CCOCC2)nc(N2CCOCC2)n1	47.1	–	–	–	–	–
CC(C)c1cccc(-c2csc(C(O)c3ccc(F)c(F)c3)n2)c1 (centres undefined)	–	·	·	–	·	·
